From PubChem BioAssay AID1159580 (chemical genetic matrix, 2015)
The whole screen tested about 5,500 compounds, of which about 2,000 (36%) were called active. Roughly 18% stayed inconclusive and do not appear here. Some of the results follow. A number with no mark means an inactive call. Rule as the data show it: active = normalized growth mostly below about 0.91 (no sharp cut-off); inconclusive = no clear call, values can overlap the other calls; inactive = mostly above about 0.92.

Assay: chemical genetic growth profiling, strain panel (AID 1159580);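 also: tested at 20 µM; growth read once vehicle control cultures reached saturation at 30 °C; 1 = growth at the plate median or of vehicle wells; lower values mean less growth of the strain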
Settings: growth OD
[1] = S. cerevisiae deletion strains, locus YDL101C, strain DUN1, active compounds read low
[2] = S. cerevisiae deletion strains, locus YHR030C, strain SLT2, active compounds read low

Cn1nc(-c2ccccc2)c(O)c(N=Nc2ccccc2)c1=O
normalized growth (S. cerevisiae deletion strains, locus YAR019C, strain CDC15, active compounds read low): 0.964 | normalized growth (S. cerevisiae deletion strains, locus YBL105C, strain PKC1, active compounds read low): 0.972 | normalized growth (S. cerevisiae deletion strains, locus YBR135W, strain CKS1, active compounds read low): 0.957 | normalized growth (S. cerevisiae deletion strains, locus YBR136W, strain MEC1, active compounds read low): 0.96 | normalized growth (S. cerevisiae deletion strains, locus YBR160W, strain CDC28, active compounds read low): 0.976 | normalized growth (S. cerevisiae deletion strains, locus YDL017W, strain CDC7, active compounds read low): 0.983 | normalized growth (S. cerevisiae deletion strains, locus YDL028C, strain MPS1, active compounds read low): 0.963 | normalized growth [1]: 0.972 | normalized growth (S. cerevisiae deletion strains, locus YDL108W, strain KIN28, active compounds read low): 0.962 | normalized growth (S. cerevisiae deletion strains, locus YDL132W, strain cdc53, active compounds read low): 0.968 | normalized growth (S. cerevisiae deletion strains, locus YDL214C, strain PRR2, active compounds read low): 0.906 | normalized growth (S. cerevisiae deletion strains, locus YDR052C, strain DBF4, active compounds read low): 0.985 | normalized growth (S. cerevisiae deletion strains, locus YDR054C, strain cdc34, active compounds read low): 0.971 | normalized growth (S. cerevisiae deletion strains, locus YDR226W, strain ADK1, active compounds read low): 0.971 | normalized growth (S. cerevisiae deletion strains, locus YDR477W, strain SNF1, active compounds read low): 0.917 | normalized growth (S. cerevisiae deletion strains, locus YER123W, strain YCK3, active compounds read low): 0.858 | normalized growth (S. cerevisiae deletion strains, locus YER133W, strain GLC7, active compounds read low): 0.898 | normalized growth (S. cerevisiae deletion strains, locus YFL009W, strain cdc4, active compounds read low): 0.969 | normalized growth (S. cerevisiae deletion strains, locus YFL029C, strain CAK1, active compounds read low): 0.969 | normalized growth (S. cerevisiae deletion strains, locus YFR003C, strain YPI1, active compounds read low): 0.971 | normalized growth (S. cerevisiae deletion strains, locus YFR019W, strain FAB1, active compounds read low): 0.898 | normalized growth (S. cerevisiae deletion strains, locus YFR028C, strain CDC14, active compounds read low): 0.974 | normalized growth (S. cerevisiae deletion strains, locus YGR040W, strain KSS1, active compounds read low): 0.905 | normalized growth (S. cerevisiae deletion strains, locus YGR052W, strain FMP48, active compounds read low): 0.998 | normalized growth (S. cerevisiae deletion strains, locus YGR092W, strain DBF2, active compounds read low): 0.913 | normalized growth [2]: 0.931 | normalized growth (S. cerevisiae deletion strains, locus YHR079C, strain IRE1, active compounds read low): 0.982 | normalized growth (S. cerevisiae deletion strains, locus YHR082C, strain KSP1, active compounds read low): 0.964 | normalized growth (S. cerevisiae deletion strains, locus YHR205W, strain SCH9, active compounds read low): 0.943 | normalized growth (S. cerevisiae deletion strains, locus YIL147C, strain SLN1, active compounds read low): 0.964 | normalized growth (S. cerevisiae deletion strains, locus YJL095W, strain BCK1, active compounds read low): 0.993 | normalized growth (S. cerevisiae deletion strains, locus YJL128C, strain PBS2, active compounds read low): 0.95 | normalized growth (S. cerevisiae deletion strains, locus YJL157C, strain FAR1, active compounds read low): 0.89 | normalized growth (S. cerevisiae deletion strains, locus YJR016C, strain ILV3, active compounds read low): 0.976 | normalized growth (S. cerevisiae deletion strains, locus YJR066W, strain TOR1 (second series), active compounds read low): 0.854 | normalized growth (S. cerevisiae deletion strains, locus YJR066W, strain TOR1, active compounds read low): 0.981 | normalized growth (S. cerevisiae deletion strains, locus YKL048C, strain ELM1, active compounds read low): 0.944 | normalized growth (S. cerevisiae deletion strains, locus YKL067W, strain YNK1, active compounds read low): 0.906 | normalized growth (S. cerevisiae deletion strains, locus YKL101W, strain HSL1, active compounds read low): 0.921 | normalized growth (S. cerevisiae deletion strains, locus YKL193C, strain SDS22, active compounds read low): 0.968 | normalized growth (S. cerevisiae deletion strains, locus YKL203C, strain TOR2, active compounds read low): 0.98 | normalized growth (S. cerevisiae deletion strains, locus YLR113W, strain HOG1, active compounds read low): 0.953 | normalized growth (S. cerevisiae deletion strains, locus YLR133W, strain CKI1, active compounds read low): 0.944 | normalized growth (S. cerevisiae deletion strains, locus YLR403W, strain SFP1, active compounds read low): 0.89 | normalized growth (S. cerevisiae deletion strains, locus YML070W, strain DAK1, active compounds read low): 0.885 | normalized growth (S. cerevisiae deletion strains, locus YMR001C, strain CDC5, active compounds read low): 0.961 | normalized growth (S. cerevisiae deletion strains, locus YMR205C, strain PFK2 (second series), active compounds read low): 0.937 | normalized growth (S. cerevisiae deletion strains, locus YMR277W, strain FCP1, active compounds read low): 0.973 | normalized growth (S. cerevisiae deletion strains, locus YNL006W, strain LST8, active compounds read low): 0.967 | normalized growth (S. cerevisiae deletion strains, locus YNL020C, strain ARK1, active compounds read low): 0.927 | normalized growth (S. cerevisiae deletion strains, locus YNL161W, strain CBK1, active compounds read low): 0.965 | normalized growth (S. cerevisiae deletion strains, locus YNL183C, strain NPR1, active compounds read low): 1 | normalized growth (S. cerevisiae deletion strains, locus YNL207W, strain RIO2, active compounds read low): 0.964 | normalized growth (S. cerevisiae deletion strains, locus YNL222W, strain SSU72, active compounds read low): 0.966 | normalized growth (S. cerevisiae deletion strains, locus YNL307C, strain MCK1 (second series), active compounds read low): 0.941 | normalized growth (S. cerevisiae deletion strains, locus YOL078W, strain AVO1, active compounds read low): 0.968 | normalized growth (S. cerevisiae deletion strains, locus YOL136C, strain PFK27, active compounds read low): 0.907 | normalized growth (S. cerevisiae deletion strains, locus YOR061W, strain CKA2, active compounds read low): 0.864 | normalized growth (S. cerevisiae deletion strains, locus YOR119C, strain RIO1, active compounds read low): 0.952 | normalized growth (S. cerevisiae deletion strains, locus YOR231W, strain MKK1, active compounds read low): 0.95 | normalized growth (S. cerevisiae deletion strains, locus YOR329C, strain SCD5, active compounds read low): 0.974 | normalized growth (S. cerevisiae deletion strains, locus YPL031C, strain PHO85, active compounds read low): 0.918 | normalized growth (S. cerevisiae deletion strains, locus YPL153C, strain RAD53, active compounds read low): 0.914 | normalized growth (S. cerevisiae deletion strains, locus YPL204W, strain HRR25, active compounds read low): 0.93 | normalized growth (S. cerevisiae deletion strains, locus YPL209C, strain IPL1, active compounds read low): 0.972 | normalized growth (S. cerevisiae deletion strains, locus YPL256C, strain CLN2, active compounds read low): 0.998 | normalized growth (S. cerevisiae deletion strains, locus YPR025C, strain CCL1, active compounds read low): 0.97 | normalized growth (S. cerevisiae deletion strains, locus YPR106W, strain ISR1, active compounds read low): 0.977 | normalized growth (S. cerevisiae deletion strains, locus YPR111W, strain DBF20, active compounds read low): 0.988 | normalized growth (S. cerevisiae deletion strains, strain NNK1, active compounds read low): 0.966 | normalized growth (S. cerevisiae deletion strains, strain TSCII, active compounds read low): 0.963

Cn1c(=O)c(-c2ccccc2)c(O)c2ccccc21
normalized growth (S. cerevisiae deletion strains, locus YAL013W, strain DEP1, active compounds read low): 0.868 (active) | normalized growth (S. cerevisiae deletion strains, locus YBR229C, strain ROT2, active compounds read low): 0.887 (active) | normalized growth [1]: 0.636 (active) | normalized growth (S. cerevisiae deletion strains, locus YDR150W, strain NUM1, active compounds read low): 0.825 | normalized growth (S. cerevisiae deletion strains, locus YEL061C, strain CIN8, active compounds read low): 0.921 | normalized growth (S. cerevisiae deletion strains, locus YGR078C, strain PAC10, active compounds read low): 0.871 (active) | normalized growth (S. cerevisiae deletion strains, locus YGR229C, strain SMI1, active compounds read low): 0.953 | normalized growth [2]: 0.533 (active) | normalized growth (S. cerevisiae deletion strains, locus YHR087W, strain rtc3, active compounds read low): 0.99 | normalized growth (S. cerevisiae deletion strains, locus YJL187C, strain SWE1, active compounds read low): 0.826 (active) | normalized growth (S. cerevisiae deletion strains, locus YJR043C, strain POL32, active compounds read low): 0.842 (active) | normalized growth (S. cerevisiae deletion strains, locus YJR075W, strain HOC1, active compounds read low): 0.881 (active) | normalized growth (S. cerevisiae deletion strains, locus YKL190W, strain CNB1, active compounds read low): 0.942 | normalized growth (S. cerevisiae deletion strains, locus YLR039C, strain RIC1, active compounds read low): 0.75 (active) | normalized growth (S. cerevisiae deletion strains, locus YLR058C, strain SHM2 (second series), active compounds read low): 0.926 (active) | normalized growth (S. cerevisiae deletion strains, locus YLR085C, strain ARP6, active compounds read low): 0.438 (active) | normalized growth (S. cerevisiae deletion strains, locus YLR262C, strain YPT6, active compounds read low): 0.81 (active) | normalized growth (S. cerevisiae deletion strains, locus YML094W, strain GIM5, active compounds read low): 0.968 | normalized growth (S. cerevisiae deletion strains, locus YMR219W, strain ESC1, active compounds read low): 0.945 (active) | normalized growth (S. cerevisiae deletion strains, locus YMR263W, strain SAP30, active compounds read low): 0.898 (active) | normalized growth (S. cerevisiae deletion strains, locus YMR307W, strain GAS1, active compounds read low): 0.767 | normalized growth (S. cerevisiae deletion strains, locus YNL153C, strain GIM3, active compounds read low): 0.878 (active) | normalized growth (S. cerevisiae deletion strains, locus YNL298W, strain CLA4 (second series), active compounds read low): 0.84 | normalized growth (S. cerevisiae deletion strains, locus YNL322C, strain KRE1, active compounds read low): 0.932 (active) | normalized growth (S. cerevisiae deletion strains, locus YNR030W, strain Alg12, active compounds read low): 0.837 (active) | normalized growth (S. cerevisiae deletion strains, locus YOL006C, strain TOP1, active compounds read low): 0.881 | normalized growth (S. cerevisiae deletion strains, locus YPL055C, strain LGE1, active compounds read low): 0.907 | normalized growth (S. cerevisiae deletion strains, locus YPL241C, strain CIN2, active compounds read low): 0.816 (active) | normalized growth (S. cerevisiae deletion strains, locus YPR135W, strain CTF4, active compounds read low): 0.442 (active) | normalized growth (S. cerevisiae strains, strain wild type, active compounds read low): 0.9 (active)
